Compound activity as filed in PubChem.
Cycloheximide cs = Cycloheximide Counterscreen for Small Molecule Inhibitors of Shiga Toxin. cell reporter, cycloheximide protein synthesis inhibition counterscreen. max response, %. actives 12% (n = 300,000). AID 2314, 2010; in the data active = max response mostly above about 13%, no sharp cut-off; inactive = mostly below about 14%; note: read at 38.3 µM for the half of the compounds with a filed dose
Shiga toxin inh = A qHTS for Small Molecule Inhibitors of Shiga Toxin. Vero cells, Shiga toxin protein synthesis inhibition reporter. inhibition, % at 38.7 µM. actives 9.2% (n = 290,000). AID 2315, 2010; in the data active = inhibition mostly above about 28%, no sharp cut-off; inactive = mostly below about 43%
LASV entry inh = qHTS for Inhibitors of binding or entry into cells for Lassa Virus; Lassa virus pseudotype entry inhibition, cell reporter; Potency, µM (doses to about 37.9 µM), usual class: inhibitors; actives 1.2% (n = 300,000); calls by dose curve; tested in HEK293 cells; note: nearly all actives have a fitted effect of over 50% in size
Marburg entry inh = qHTS for inhibitors of binding or entry into cells for Marburg Virus; actives 1.8% (n = 300,000); Potency, µM (doses to about 37.8 µM), hits mostly inhibitors; Marburg virus pseudotyped entry inhibition, cell reporter; AID 540276, 2011; calls by dose curve; tested in HEK293 cells
Numbers stand for hits; . = inactive; ? = inconclusive; / = not tested or not shown. Most compounds without a hit are left out; they make up all but 12% or so of the library.

SMILES	Cycloheximide cs	Shiga toxin inh	LASV entry inh	Marburg entry inh
CCCc1ccc2oc(C(=O)N3CCCC3)c(C)c2c1	29.6	/	?	.
CC(C)CC(=O)NC(=S)Nc1ccccn1	26	.	?	.
COc1ccc(-c2cccc(C(=O)Nc3ccc(OC)c(OC)c3)c2)cc1	.	.	?	.
[O-]/[N+](=C/c1ccc(F)cc1)c1ccc(Cl)cc1	54	.	.	?
CCOC(=O)c1c(C)[nH]c(C)c1C(=O)COC(=O)c1cccc(S(=O)(=O)N(CC)CC)c1	.	.	22.4µM	.
COc1ccc(CNC(=O)C/C(C)=N/NC(=O)COc2cccc(C)c2)cc1	.	.	.	.
FC(F)(F)c1ccccc1-n1c(-c2ccco2)n[nH]c1=S	21.3	29.8	.	.
COc1ccc(Cl)cc1NC(=O)c1cnc2sc(N3CCOCC3)nn2c1=O	/	/	.	/
COc1ccc(C(C)(C)C)cc1NC(=O)c1ccc[n+]([O-])c1	.	.	.	?
O=C(Nc1nc2c(s1)CCCC2)Oc1ccccc1	21.3	34.2	?	.
CSc1nc(N)c2c(C)c(C)sc2n1	.	.	.	.
COc1ccc(C(=O)CN2CCN(c3ncccn3)CC2)cc1	.	.	.	.
COc1ccc(F)cc1C(=O)C1CCCN(Cc2cccn2-c2ccccn2)C1 (stereo not drawn)	.	.	10µM	?
C=C(C)CNC(=O)c1ccc(OC2CCN(S(=O)(=O)N(C)C)CC2)cc1	20	.	.	.
NC(=O)c1sc2nc3c(c(-c4ccco4)c2c1N)CCC3	.	.	.	.
CCCC(=O)Nc1ccc(C(=O)N/N=C/c2ccc([N+](=O)[O-])o2)cc1	.	.	?	11.6µM
Cc1cc(C)c2nc(C)cc(Nc3ccc(C(=O)NCCO)cc3)c2c1	.	.	.	11µM
C=C(C)CCC(C)N1CCC(n2nccc2NC(=O)CCOc2ccccc2)CC1 (stereo not drawn)	.	.	?	.
O=C(N/N=C/c1cccc2ccccc12)c1n[nH]c2c1CCCC2	.	.	.	?
CCCCCC(=O)NC(=S)Nc1ccc2oc(=O)ccc2c1	.	.	?	.
CCOC(=O)c1ccccc1NC(=O)COC(=O)CCC(=O)c1ccccc1	.	.	.	.
CC(C)CC1COC(=O)N1 (stereo not drawn)	.	.	/	/
Cc1ccc(C)n1-n1cnc2sc3c(c2c1=O)CCC3	.	.	.	.
CC1CCCCC1NC(=O)CN1C(=O)CSc2cc(S(=O)(=O)N3CCCCCC3)ccc21 (stereo not drawn)	.	.	.	?
O=C1N(c2ccc(Cl)cc2)C(c2cccnc2)N2CCCN12 (stereo not drawn)	.	108	/	/
SMILES	Cycloheximide cs	Shiga toxin inh	LASV entry inh	Marburg entry inh
CCC(CC)C(=O)OCc1cc(=O)n2nc(C3CC3)sc2n1	/	/	.	/
Cc1c(C(=O)N2CCCC2)oc2ccc(Br)cc12	34.8	42.2	/	/
Cc1nc2c(s1)sc1ccccc12	18.9	.	.	.
CC(=O)c1ccc(N2C(=O)NC3(CCCCC3)C2=O)cc1	14	74	.	?
Cc1oc(-c2cccc(Br)c2)[n+]([O-])c1C	.	.	?	?
Cc1ccccc1-n1nc(C)c2cc(C(=O)N3CCN(S(=O)(=O)c4ccc(Cl)cc4)CC3)sc21	.	.	.	?
O=c1cc(-c2ccccc2Cl)oc2c(Br)ccc(O)c12	31	78	?	?
O=C(CCc1nc2ccccc2s1)OCC(=O)c1ccccc1	12	.	/	.
CC(Cl)c1cc(-c2ncc(C(F)(F)F)cc2Cl)no1 (stereo not drawn)	23	84	.	.
CCOc1ccc(NC(=O)c2nn(C)cc2Br)cc1	15.3	.	.	?
COc1ccc(NC(=O)CSc2nc3c(sc4ccccc43)c(=O)n2CCCN2CCCC2)cc1	.	.	/	/
CCOc1ccc(CNC(=O)c2ccc(NC(=O)C3=CSCCO3)cc2)cc1	34	.	/	/
COc1ccc2oc(C(=O)OCC(=O)N(C)C3CCS(=O)(=O)C3)c(C)c2c1 (stereo not drawn)	/	/	.	.
CCN(CC)C(=O)CNC(=S)N(CCCN1CCOCC1)Cc1cccs1	.	.	?	?
O=C(NNC1=Nc2cccc3cccc1c23)c1ccc(Br)cc1	.	.	.	?
N=C1c2ccccc2CN1CC(=O)c1ccccc1	41.1	40.3	?	?
Cc1ccc(S(=O)(=O)n2nc(C)cc2C)cc1	.	.	.	.
CC(C)Oc1cccc(C2NC(=O)c3ccccc3O2)c1 (stereo not drawn)	.	.	.	.
O=C(CNC(=O)c1ccco1)NCC(=O)OCc1ccc(C(=O)Oc2ccc(Cl)cc2)cc1	.	.	.	.
CCC(=O)Nc1c(C(=O)Nc2ccc3c(c2)OCCO3)oc2ccccc12	.	88.1	?	.
